# Data taken from PubChem BioAssay (NCATS).
# Results filed as inconclusive are left out. Entries that show only a call come without a potency. Unmarked numbers belong to inactive results. The source made the active and inactive calls. Calls come from the whole dose curve; as a rule, active = well fitted curve in the direction sought with a large enough effect; inconclusive = small, poorly fitted or top-dose-only effect, or another doubt; inactive = no such curve, though single readings can be large; an effect the other way counts as inactive or inconclusive.
# Target: Calcium and integrin-binding protein 1 (Homo sapiens) (UniProt Q99828)
# Test: Primary qHTS for Identification of Calcium Integrin Binding Protein 1 (CIB1) Competitor (AID 1508620);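 for activity change, negative = inhibition: GST tagged CIB1 binding a fluorescein labelled alphaIIb integrin peptide tracer; top concentration of the series differs between compounds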
# Conditions: CIB1-GST / FITC-alphaIIb peptide fluorescence polarization; series mostly up to 57.7 µM
# In short: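 CIB1-GST (1 uM final) and compound incubated 15 min at room temperature before adding FITC-alphaIIb peptide tracer (100 nM final). Competition for binding read by fluorescence polarization (ex 480, em 540) after another 15 min at room temperature.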
# Potency is the fitted concentration of half-maximal effect.
# Calcium and integrin-binding protein 1 (Homo sapiens), sequence (Q99828 whole entry, looked up): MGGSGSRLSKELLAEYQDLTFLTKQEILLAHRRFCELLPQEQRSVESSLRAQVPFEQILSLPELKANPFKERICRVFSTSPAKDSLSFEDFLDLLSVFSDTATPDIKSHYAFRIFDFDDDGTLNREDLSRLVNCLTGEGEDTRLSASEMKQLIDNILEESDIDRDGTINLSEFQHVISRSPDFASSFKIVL
Compound,Potency,"activity change, negative = inhibition"
CC(C)c1c(C(=O)Nc2ccccc2)c(-c2ccccc2)c(-c2ccc(F)cc2)n1CC[C@H](O)C[C@@H](O)CC(=O)O,inactive,–
C=C1[C@H](n2cnc3c(=O)[nH]c(N)nc32)C[C@H](O)[C@H]1CO,inactive,–
CO[C@H]1O[C@@H]2O[C@@]3(C)CC[C@@H]4[C@@H](C)CC[C@@H]([C@H]1C)[C@@]24OO3,inactive,–
CC(=O)OCC(=O)[C@@]1(O)CC[C@H]2[C@@H]3CCC4=CC(=O)C=C[C@]4(C)[C@@H]3[C@@H](O)C[C@@]21C,inactive,–
C[C@]12C=CC(=O)C=C1CC[C@@H]1[C@@H]2[C@@H](O)C[C@@]2(C)[C@@H]1CC[C@]2(O)C(=O)CO,inactive,–
N=C1SC(=Cc2ccc(-c3ccc4c(c3)C(=O)NC4=O)o2)C(=O)N1c1ccc(Br)cc1,inactive,–
CC(C)n1c(C=C[C@H](O)C[C@H](O)CC(=O)O)c(-c2ccc(F)cc2)c2ccccc21,inactive,–
CO[C@H]1/C=C\O[C@@]2(C)Oc3c(C)c(O)c4c(O)c(c5c(nc6cc(C)ccn65)c4c3C2=O)NC(=O)C(C)=CC=C[C@H](C)[C@H](O)[C@@H](C)[C@@H](O)[C@@H](C)[C@H](OC(C)=O)[C@H]1C,inactive,–
CCCCC[C@H](O)C=C[C@H]1[C@H](O)CC(=O)[C@H]1CCCCCCC(=O)O,inactive,–
CCC(=C(c1ccc(O)cc1)c1ccc(OCCNC)cc1)c1ccccc1,inactive,–
OC[C@H]1O[C@@H](O[C@H]2[C@@H](O)[C@@](O)(CO)O[C@@H]2CO)[C@H](O)[C@@H](O)[C@@H]1O,inactive,–
CC1C(=O)OC2C(O)C34C5CC(C(C)(C)C)C36C(OC(=O)C6O)OC4(C(=O)O5)C12O (stereo not given),inactive,–
C=C1c2cccc(O)c2C(O)=C2C(=O)[C@@]3(O)C(O)=C(C(N)=O)C(=O)[C@@H](N(C)C)[C@@H]3[C@@H](O)[C@H]12,inactive,–
CO[C@H]1C=CO[C@@]2(C)Oc3c(C)c(O)c4c(O)c(c(C=NN5CCN(C)CC5)c(O)c4c3C2=O)NC(=O)C(C)=CC=C[C@H](C)[C@H](O)[C@@H](C)[C@@H](O)[C@@H](C)[C@H](OC(C)=O)[C@H]1C,–,-2.55% [at 12.4 µM]
COc1cc(CNC(=O)CCCCC=CC(C)C)ccc1O,inactive,–
CNC(=O)[C@H](CC1=CN=C2C=CCC=C12)NC(=O)[C@@H](CC(=O)NO)CC(C)C,inactive,–
C=CCc1cccc(C=NNC(=O)CN2CCN(Cc3ccccc3)CC2)c1O,inactive,–
COc1nccc(-c2c(-c3ccc(F)cc3)ncn2C2CCNCC2)n1,inactive,–

Compound,Potency,"activity change, negative = inhibition"
CCNC(=O)CCCC=CC[C@@H]1[C@H](C=CC(O)CCc2ccccc2)[C@@H](O)C[C@@H]1O (stereo not given in full),inactive,–
CN1CCC[C@H]1CCO[C@](C)(c1ccccc1)c1ccc(Cl)cc1,inactive,–
NS(=O)(=O)c1cc(Cl)c(Cl)c(S(N)(=O)=O)c1,inactive,–
O=C1Nc2ccc(I)cc2C1=Cc1cc(Br)c(O)c(Br)c1,inactive,–
CC(C)C[C@H](NC(=O)c1cc2ccccc2s1)C(=O)N1CCN(C(=O)[C@H](CO)NS(=O)(=O)c2ccc(Cl)cc2Cl)CC1,inactive,–
O=C(C=Cc1ccc(O)cc1)c1ccc(O)cc1O,inactive,–
FC(F)(F)c1ccc(C=Cc2nc(COc3ccc(CCCCn4ccnn4)cc3)co2)cc1,inactive,–
CCOC(=O)[C@H](CCc1ccccc1)N[C@@H](C)C(=O)N1CCCC1C(=O)O (stereo not given in full),inactive,–
Cc1cc(CS(=O)(=O)c2ccccc2)cc(OCc2ccc(CN3CCC[C@H]3CO)cc2)c1,inactive,–
C[C@]12CCC3=C4CCC(=O)C=C4CC[C@@H]3[C@H]1CC[C@@]2(O)CC#N,inactive,–
CNC(=O)c1cc(COc2nnc(Nc3ccc(Cl)cc3)c3ccoc23)ccn1,inactive,–
Cc1ccc(NC(=O)Nc2cc(C(F)(F)F)ccc2F)cc1Nc1ccc2c(c1)NC(=O)C2=Cc1ccc[nH]1,inactive,–
CC=C1C2C=C(C)CC1(N)c1ccc(=O)[nH]c1C2 (stereo not given),inactive,–
O=C(CCCN1CCN(c2ccc(F)cc2)CC1)NC1c2ccccc2CSc2ccccc21 (stereo not given),inactive,–
COc1ccc2cc1Oc1ccc(cc1)C[C@H]1c3cc(c(OC)cc3CCN1C)Oc1c(OC)c(OC)cc3c1[C@H](C2)N(C)CC3,inactive,–
CC(C)N(CCCNC(=O)Nc1ccc(C(C)(C)C)cc1)C[C@H]1O[C@@H](n2cc(Br)c3c(N)ncnc32)[C@H](O)[C@H]1O,inactive,–
Fc1ccc(C(c2ccc(F)cc2)N2CCN(CC=Cc3ccccc3)CC2)cc1,19.2 µM (active),–
CC(O)=C(C#N)C(=O)Nc1ccc(C(F)(F)F)cc1,inactive,–

# System: not listed separately
# Test: Counterscreen qHTS for small molecule stabilizers of the endoplasmic reticulum resident proteome: GLuc-NoTag assay (AID 1508627);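 for activity change, negative = inhibition: SH-SY5Y cells given compound then 100 nM thapsigargin to empty ER calcium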
# Conditions: Gaussia luciferase NoTag secretion counterscreen, luminescence, thapsigargin 100 nM for final 4 h; series mostly up to 76.4 µM
# In short: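 Counterscreen line: SH-SY5Y-GLuc-NoTag cells, treated with compound 19 hr before a 4 hr, 100 nM thapsigargin calcium depletion. Secreted Gaussia luciferase in the medium was measured by luminescence after coelenterazine was added (0.07x final), with cells unlysed.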
row,Compound,Potency
1,CN1CCC[C@H]1CCO[C@](C)(c1ccccc1)c1ccc(Cl)cc1,inactive
2,NS(=O)(=O)c1cc(Cl)c(Cl)c(S(N)(=O)=O)c1,inactive
3,CC(C)C[C@H](NC(=O)c1cc2ccccc2s1)C(=O)N1CCN(C(=O)[C@H](CO)NS(=O)(=O)c2ccc(Cl)cc2Cl)CC1,44.7 µM (active)
4,O=C(CCCN1CCN(c2ccc(F)cc2)CC1)NC1c2ccccc2CSc2ccccc21 (stereo not given),39.8 µM (active)
